Test results as given in ChEMBL document CHEMBL1157539, “Thousands of chemical starting points for antimalarial lead identification” (Nature, 2010).

These compounds were tested on Plasmodium falciparum (assay: GSK_TCMDC: Inhibition of Plasmodium falciparum 3D7 in whole red blood cells, using parasite LDH activity as an index of growth. Test compounds present at 2uM).
Assay type: functional

Compound | Inhibition [%]
Cl.N#Cc1ccc(NC(=O)c2ccc(Cc3ccc4c(c3)CCN(C3CCC3)CC4)cn2)cc1 | 91
O=C(NCCCCN1CCC(c2ccc(-c3ccco3)cc2)CC1)c1ccc(NC(=O)c2ccc(Cl)cc2)cc1 | 100
CN1CCN(c2ccnc3ccc(NC(=O)c4ccc(Cl)c(Cl)c4)cc23)CC1 | 100
c1ccc2oc(-c3cc4ccncc4cc3OC3CCNCC3)cc2c1 | 100
CCN(CC)CCOc1ccc(C(O)(C#CC(O)(c2ccc(Br)cc2)c2ccc(OCCN(CC)CC)cc2)c2ccc(Br)cc2)cc1 (configuration not stated) | 99
CCCc1cc(NCC)nc(Nc2ccc(C)cc2)n1 | 95
Clc1cc(Nc2ncnc3cc(C#C[C@H]4CCCN4)sc23)cc2nc(Cc3ccccc3)[nH]c12.O=C(O)C(F)(F)F | 91
Cc1ccc(NC(=O)c2cccc(C#N)c2)cc1-c1ccc(C(=O)Nc2ccncc2)cc1 | 94
Cc1nnc2c(NC(=O)NC3CCCC3)cc3cc(-c4ccc(CN(C)C)cc4)ccc3n12 | 100
CC1(C)OC[C@]2(C)[C@@H](CC[C@]3(C)C4=CC(=O)CCC4CC[C@@H]23)O1 (some centres not stated) | 97
CN(Cc1ccc(NC(=O)CCC2CCN(C(=O)/C=C/c3ccc(Cl)c(Cl)c3)CC2)cc1)C1CCOCC1 | 94
c1ccc(-c2cc(NCCCn3ccnc3)nc(-c3cccnc3)n2)cc1 | 84
N#Cc1ccc(N[C@@H](CC2CCCCC2)C(=O)N[C@@H]2CCCc3ccccc32)c2ccccc12.O=C(O)C(F)(F)F | 99
Cc1cc(-c2ccc(CNC3Cc4ccccc4C3)cc2)ccc1S(=O)(=O)NCCN1CCCC1.O=C(O)C(F)(F)F | 100
O=C(/C=C/c1ccc(Cl)cc1)NCCCCCN1CCCN(C(=O)Nc2ccc(F)c(Cl)c2)CC1 | 94
CN(C)C1CCN(Cc2ccc(N3CCN(Cc4cccc5[nH]ccc45)CC3)nc2)CC1 | 80
CC(C)(C)c1ccc(CNC(=O)c2cc(CNC3CCNCC3)ccc2O)cc1 | 96
CCCCN(CCCC)CCOc1cc2c(cc1OC)CCN2C(=O)/C=C/c1ccccc1Cl.Cl | 87
CCCCCC(C)NC[C@@H](O)[C@H](Cc1ccccc1)NC(=O)c1cc(NCC)cc(N2CCCCS2(=O)=O)c1.Cl (some centres not stated) | 98
O=C(Nc1ccc(Cn2ncc(N3CCCNCC3)c(Cl)c2=O)cc1)Nc1ccc(F)cc1[N+](=O)[O-] | 90
COc1ccc(-c2ccc(NC(=O)c3ccc(Cl)cc3)cc2)cc1CN(C)CCN(C)C.O=C(O)C(F)(F)F | 97
CN1CCCC(CN2CCN(Cc3ccc(-c4ccc(-c5nc6ccccc6[nH]5)cc4)cc3)CC2)C1.O=C(O)C(F)(F)F (configuration not stated) | 100
Cc1nc(N)nc(N)c1OCc1cccc2ccccc12.Cl | 96
CCc1c(CCNCCc2cccc(CCNCCc3ccc(OC)c(OC)c3CC)c2)ccc(OC)c1OC.Cl | 81
CN1CCN(C(C(=O)NCc2cc(Cl)cc(Cl)c2)c2ccccc2-c2ccsc2)CC1 (configuration not stated) | 95
CCOc1ccccc1C1C(C(=O)C(C)(C)C)N2c3ccc(Br)cc3C=CC2C12C(=O)c1ccccc1C2=O (configuration not stated) | 95
COc1ccc(CN2CCCN(Cc3cccc(C(=O)Nc4ccc(C)c(F)c4)c3)CC2)cc1.O=C(O)C(F)(F)F | 83
